ChEMBL document CHEMBL3988442, “University of Dundee, Small-Polar-MMV Screening Library” (2021)
Screen size: about 66,000 compounds; about 960 (1.5%) showed an effect of 50% or more. The sample holds strong results, similar compounds and a random draw of the others, so the mix is not that of the screen.

Tested on: Trypanosoma brucei
Assay: Trypanosoma brucei 72 hour study
Assay type: functional, organism-based
Set-up: scale not given: in the data most compounds retested in dose-response had high values

Compound: CC(NC(=O)NCc1cc(Br)cs1)c1ccccn1 (stereo unspecified)
- Percent Effect (10 µM): -58.94%

Compound: COc1ccc(CN2CCC(c3nnc(-c4scnc4C)o3)CC2)cc1
- Percent Effect (30.3 µM, […]): 3.062%

Compound: CCCn1ncc(-c2ccnc(N[C@@H]3C[C@@H]4CC[C@H]3C4)n2)c1C
- Percent Effect (30.3 µM, […]): 89.15%

Compound: CCCn1ncc(-c2ccnc(NC3CC(C)(C)NC(C)(C)C3)n2)c1C
- Percent Effect (30.3 µM, […]): 25.37%

Compound: CCCn1ncc(-c2ccnc(NC3CCCc4ccccc43)n2)c1C (stereo unspecified)
- Percent Effect (30 µM, 30.03 µM): 93.43%

Compound: CCCn1cc(-c2ccnc(NC3CCc4ccccc4C3)n2)c(C)n1 (stereo unspecified)
- Percent Effect (30 µM, 30.03 µM): 2.067%

Compound: Cn1ncc2c(N[C@@H]3C[C@@H]4CC[C@H]3C4)nc(-c3ccncc3)nc21
- Percent Effect (30.3 µM, […]): -15.13%

Compound: CCCn1cc(-c2ccnc(NC3CCc4ccccc43)n2)c(C)n1 (stereo unspecified)
- Percent Effect (30 µM, 30.03 µM): 34.15%

Compound: CCCn1ncc(-c2ccnc(NC3CCSC3)n2)c1C (stereo unspecified)
- Percent Effect (30.3 µM, […]): 99.54%

Compound: CCCn1cc(-c2ccnc(NC3CCCc4ccccc43)n2)c(C)n1 (stereo unspecified)
- Percent Effect (30 µM, 30.03 µM): 15.8%

Compound: CCc1cc(N[C@@H]2C[C@H]3CC[C@@H]2C3)n2nccc2n1
- Percent Effect (30 µM, 30.03 µM): 24.99%

Compound: Cc1ccc(C(=O)N2CCC3(CCN3c3ncccn3)C2)cn1.O=C(O)C(F)(F)F (stereo unspecified)
- Percent Effect (30 µM, 30.03 µM): -27.47%

Compound: COC(=O)CCN(C)C(=O)c1csc(Cc2ccccc2F)n1
- Percent Effect (30 µM, 30.03 µM): -48.33%

Compound: O=C(O)C(F)(F)F.O=C(c1ccccc1)N1CCC2(CCCN2c2ncccn2)CC1
- Percent Effect (30 µM, 30.03 µM): -3.287%

Compound: Oc1cccc(CN2C[C@H]3CC[C@@H]2CN(Cc2ccc(F)cc2)C3)c1
- Percent Effect (30.3 µM, […]): 102.6%

Compound: Cc1nnsc1CN1C[C@H]2CC[C@@H]1CN(Cc1ccc(F)cc1)C2
- Percent Effect (30 µM, 30.03 µM): -34.67%

Compound: CCCN1C[C@H]2CC[C@@H]1CN(Cc1cccc(O)c1)C2
- Percent Effect (30.3 µM, […]): -137.4%

Compound: Cc1ccc(CN2CCc3nnc(COCCN(C)C)n3CC2)o1.O=C(O)C(F)(F)F.O=C(O)C(F)(F)F
- Percent Effect (30.3 µM, […]): -5.489%

Compound: Cc1ccc2c(n1)N(CC1CC1)CCN(Cc1cnn(C)c1)C2
- Percent Effect (30.3 µM, […]): -21.1%

Compound: CN1CCCN(c2nccc(-c3c[nH]c4ccc(Br)cc34)n2)CC1
- Percent Effect (30.3 µM, […]): 99.21%

Compound: NC(=O)C1CCN(c2nccc(-c3c[nH]nc3C3CCCCC3)n2)CC1
- Percent Effect (30.3 µM, […]): 100.2%

Compound: c1cc(-c2cn3nccc3nc2C2CCCCC2)nc(N2CCCC2)n1
- Percent Effect (30.3 µM, […]): 41.66%

Compound: CN1CCCN(c2nccc(-c3cc(C(=O)O)ccn3)n2)CC1
- Percent Effect (30 µM, 30.03 µM): -37.76%

Compound: CN1CCCN(c2nccc(-c3c[nH]nc3C3CCCCC3)n2)CC1
- Percent Effect (30 µM, 30.03 µM): 98.42%

Compound: NC(=O)[C@H]1CCCN(c2nccc(-c3c[nH]nc3-c3cccnc3)n2)C1
- Percent Effect (30.3 µM, […]): -17.38%

Compound: CN1CCCN(c2nccc(-c3c[nH]nc3-c3ccncc3)n2)CC1
- Percent Effect (30.3 µM, […]): 10.61%

Compound: c1cc(-c2c[nH]nc2C2CCCCC2)nc(N2CCCCCC2)n1
- Percent Effect (30.3 µM, […]): 99.82%

Compound: Cc1ccnc(N2CCC(C(N)=O)CC2)n1
- Percent Effect (30.3 µM, […]): -17.59%

Compound: CN1CCCN(c2nccc(-c3cncnc3C3CCCCC3)n2)CC1
- Percent Effect (30.3 µM, […]): -3.717%

Compound: Nc1nccc(-c2c[nH]nc2C2CCCCC2)n1
- Percent Effect (30 µM, 30.03 µM): 44.22%

Compound: CN1CCN(c2nccc(-c3cncnc3C3CCCCC3)n2)CC1
- Percent Effect (30.3 µM, […]): -9.341%
